Bioassay records deposited in PubChem BioAssay by NMMLSC.
Rows were chosen to be rich in hits. Some 1.2% of all compounds tested hit in one or more screens of this group.
RGS7-Gao reg: RGS7-Galphao binding modulators, primary screen, biochemical, multiplexed bead flow cytometry; AID 1439, 2008; actives lie on both sides; actives 0.35% (n = 220,000); binding response (% of control), % at 10 µM; in the data active means binding response below about 49% or above about 150%; inconclusive means no clear call, values can overlap the other calls; inactive means in between;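 further: fluorescent Galphao held in activated GDP-AlF4 state binding bead-coupled RGS7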
Target sequence (P09471 whole entry, looked up): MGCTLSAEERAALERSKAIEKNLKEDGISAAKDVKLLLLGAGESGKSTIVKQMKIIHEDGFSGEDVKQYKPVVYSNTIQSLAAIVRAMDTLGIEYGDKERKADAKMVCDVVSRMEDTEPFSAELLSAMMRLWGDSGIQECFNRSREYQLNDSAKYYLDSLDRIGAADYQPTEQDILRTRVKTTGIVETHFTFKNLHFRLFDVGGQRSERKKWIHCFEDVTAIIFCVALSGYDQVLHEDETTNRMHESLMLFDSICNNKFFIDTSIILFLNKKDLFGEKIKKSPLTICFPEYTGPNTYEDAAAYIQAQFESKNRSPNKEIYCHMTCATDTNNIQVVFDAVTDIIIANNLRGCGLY
GSH bead fluor: compound fluorescence on glutathione beads, profiling panel, artefact control, biophysical, 488/530 nm, flow cytometry | GSH beads flow cytometry, compound fluorescence 488/530 nm; active compounds read high | fluorescence (KMESF) at 10 µM | actives 0.25% (n = 190,000); in the data active means fluorescence above about 89;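 further: glutathione beads carrying GST-tagged Bcl family fusion proteins plus one bare bead set; values are compound well signal with DMSO vehicle wells as background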
RGS16-Gao HTS: modulators of RGS16 binding to Galphao, primary screen, biochemical, human proteins, multiplexed bead flow cytometry. bead-based flow cytometry RGS16-Galphao binding, fluorescence; actives lie on both sides. binding response (% of control), % at 10 µM. AID 1441, 2008. Regulator of G-protein signaling 16 (Homo sapiens) + Guanine nucleotide-binding protein …. actives 0.38% (n = 220,000); call rule not given here;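 further: Galphao activated by GDP with aluminum fluoride before binding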
RGS4-Gao reg: modulators of RGS4 binding to Galphao, primary screen, biochemical, multiplexed bead flow cytometry; Guanine nucleotide-binding protein G(o) subunit alpha (Homo sapiens), P09471; actives lie on both sides; binding response (% of control), % at 10 µM; actives 0.33% (n = 220,000); AID 1415, 2008; in the data active means binding response below about 49% or above about 150%; inactive means in between;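 further: fluorescent Galphao activated with aluminum fluoride binding bead-coupled RGS4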
Avidin bead fluor: green autofluorescence of compounds with avidin beads – biophysical, 488/530 nm, flow cytometry, artefact control, profiling panel | actives 0.38% (n = 220,000) | AID 1775, 2009 | fluorescence (KMESF) at 10 µM | compound fluorescence 488/530 nm; active compounds read high; in the data active means fluorescence above about 47
RGS8-Gao: RGS8-Galphao binding modulators, primary screen, biochemical, multiplexed bead flow cytometry. Guanine nucleotide-binding protein G(o) subunit alpha (Homo sapiens), P09471. actives lie on both sides. response (percent of control binding), % at 10 µM. actives 0.34% (n = 220,000). AID 1423, 2008; in the data active means response below about 60% or above about 140%; inactive means in between;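 further: Galphao activated as the GDP aluminium fluoride complex binding bead-coupled RGS8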
An asterisk follows results filed as active; i = inactive; ? = inconclusive; . = no result shown; + = active, no number; [ ] = another dose, or the depositor's remark.

SMILES	RGS7-Gao reg	GSH bead fluor	RGS16-Gao HTS	RGS4-Gao reg	Avidin bead fluor	RGS8-Gao
Cc1ccc(C(C(=O)NC2CCCCC2)N(CC2CCCO2)C(=O)CNC(=O)c2ccco2)cc1 (stereo unspecified)	94	13	116	84	10	100
CCCC(=O)Nc1ccc2nc(SCC(=O)Nc3nccs3)sc2c1	15*	28	15*	21*	0	12*
Cc1cccc(C(=O)NC(NCc2ccco2)C(Cl)(Cl)Cl)c1 (stereo unspecified)	44*	26	42	49*	2	57*
CCCCC(=O)Nc1cccc(NC(=O)c2ccc(Br)cc2)c1	137	14	109	101	49*	102
Cc1ccc(C)c2[nH]c(=O)c(C(c3nnnn3Cc3ccccc3)N3CCc4ccccc4C3)cc12 (stereo unspecified)	102	266*	102	102	8	102
CCNC(=O)CSc1nnc(CN2CCCCCC2=O)n1-c1ccccn1	103	15	109	103	26	103
O=C1N/C(=N\c2ccccn2)SC1Cc1ccccc1Cl (stereo unspecified)	?	.	86	87	5	91
NNC(=O)Cn1c2ccccc2c2ccccc21	?	.	102	100	4	103
CCC(CC)NC(=O)COC(=O)c1cccc(C)c1O	94	262*	53	95	4	84
O=C(O)CS(=O)(=O)c1ccc(C(F)(F)F)cn1	104	15	108	107	11	106
Cc1sc2nc(CN(C(=O)NC3CCCCC3)C3CCCC3)[nH]c(=O)c2c1C	136	16	147	129	56*	98
COc1ccc(C(=O)Nc2ccccc2C(=O)NC(Cc2ccc(O)cc2)C(=O)NNC(=O)c2ccncc2)cc1 (stereo unspecified)	96	24	98	97	9	95
CC(=O)NNC(=S)NCCc1ccccc1	135	12	110	106	96*	101
COc1ccc(-n2c(C)cc(C(=O)CSc3nn4c(=O)c(C(C)(C)C)nnc4s3)c2C)cc1	113	23	110	103	57*	103
COc1ccccc1NC(=O)NCCCl	137	12	108	104	92*	100
O=C(N/N=C/c1cc([N+](=O)[O-])ccc1N1CCNCC1)c1ccc([N+](=O)[O-])cc1	93	20	99	94	15	101
CC(C)(C)Nc1cccccc1=O	122	38	103	105	66*	101
O=c1[nH]c2ccc(NC(=S)Nc3ccc(F)cc3)cc2[nH]1	?	.	102	107	7	106
COc1ccccc1NC(=O)CN1CCN(CC(=O)Nc2ccc(Cl)c(C(F)(F)F)c2)CC1	103	6	103	105	9	106
COc1ccc(OC)c(C2=NOC(C(=O)Nc3ccccc3SC)C2)c1 (stereo unspecified)	98	34	96	91	12	95
O=C(NCCc1c[nH]c2ccccc12)c1ccc(-n2cnnn2)cc1	133	26	169	147	67*	106
O=C(NCc1ccco1)C1CC2CCC1C2 (stereo unspecified)	135	246*	173	116	9	134
NC(=S)n1[nH]c(-c2ccc([N+](=O)[O-])cc2)c(N=Nc2ccccc2[N+](=O)[O-])c1=O	105	453*	104	99	9	102
CC1=NN(c2ccc(Cl)cc2)C(=O)C1	97	18	96	101	9	100
CSC(=NC#N)N1CCN(c2ccc([N+](=O)[O-])cc2)CC1	98	11	101	101	6	99
SMILES	RGS7-Gao reg	GSH bead fluor	RGS16-Gao HTS	RGS4-Gao reg	Avidin bead fluor	RGS8-Gao
CCn1c(SCC(=O)Nc2c(C)n(C)n(-c3ccccc3)c2=O)nc2c1c(=O)n(C)c(=O)n2C	106	11	109	105	22	109
O=C(CCc1nc2ccccc2c(=O)[nH]1)NC1CCN(Cc2ccccc2)CC1	111	256*	115	112	9	107
COc1ccccc1NC(=O)Nc1ccc(Br)cn1	107	266*	110	106	6	103
COc1ccc(Cl)cc1C(=O)NNC(=S)NC(=O)c1cc(-c2ccc(Cl)cc2)nc2ccccc12	21*	11	19*	11*	6	37*
O=C(O)C1CC=CCC1C(=O)NCc1ccc2c(c1)OCO2 (stereo unspecified)	100	102*	104	98	4	103
COc1ccc(C=O)cc1COc1ccccc1F	91	3	45	92	8	82
Cc1nc(N2CCOCC2)c(C#N)c(C)c1Br	102	260*	101	103	7	100
CCOC(=O)/C=C(\C)Nc1cc(C)nn1-c1ccccc1	11*	22	-13	23*	0	8.3*
Fc1cccc2sc(Nc3nc4ccccc4s3)nc12	104	4	103	99	15	100
CC(C)CC(NC(N)=O)C(=O)NCCc1ccc(Cl)cc1 (stereo unspecified)	98	11	103	99	12	103
COc1ccc(N2CCN(C(CNC(C)=O)c3ccco3)CC2)cc1 (stereo unspecified)	106	14	108	107	10	103
O=c1cc(CN2CCN(c3ccccc3)CC2)c2c(ccc3ccccc32)o1	108	14	96	100	55*	98
CCC(COC)NCc1cn(-c2ccc(OC)cc2)nc1-c1cccc(F)c1 (stereo unspecified)	93	14	102	100	10	100
COc1cccc(NC(=O)Nc2nnc(-c3ccccc3SCc3ccccc3)s2)c1	101	9	106	105	7	105
CC(Nc1n[nH]c(=S)[nH]c1=O)C(=O)OCc1ccccc1 (stereo unspecified)	102	238*	59	112	6	96
CCC(C)NS(=O)(=O)c1ccc(OCC(=O)NCc2cccnc2)cc1 (stereo unspecified)	104	257*	64	103	4	95
CC(=O)Nc1nc(CC(C)C)cc(-c2ccco2)c1C#N	109	21	102	105	57*	101
Cc1nc(SCC(=O)NCc2ccccc2)c2oc3ccccc3c2n1	105	24	100	102	50*	102
Cc1occc1C(=O)NN=C1C2CC3CC(C2)CC1C3	100	105*	103	101	8	101
CC1(C)CC(=O)C(Br)=C(O)C1	?	16	106	105	11	100
